For the first test, the target named is FGA. Kind of test: pooled miR-30 sensor sort-seq; sequence = guide strand. As to conditions: shRNA.
The sequence TTCAGGACTTCAATTCTGCTTC showed a sensor-assay potency score (higher = more potent) of -0.0905.
TTGATTGACTTCATCAATCAAC gave a sensor-assay potency score (higher = more potent) of -0.764.
For TAGACTTCTGCACAGTTCTCTT, the sensor-assay potency score (higher = more potent) was -0.561.
Take TTGTAGAGAATCTCAACTGCTT: the sensor-assay potency score (higher = more potent) was 0.304.
Still for that read-out and setting: the value for TTGACTTCATCAATCAACCCTT was -0.0172.

The next test concerns the target FGF1. Described as above. The conditions noted are these: shRNA.
The sequence TGAATGTGCTGGTCGCTCCTGT displayed a sensor-assay potency score (higher = more potent) of -0.0696.
TTTGCAGCTCCCATTCTTCTTG gave a sensor-assay potency score (higher = more potent) of -0.462.
TGGGCTTCTTGTAATTCCCTGG returned a sensor-assay potency score (higher = more potent) of -0.134.
TTGCTTTCTGGCCATAGTGAGT: the sensor-assay potency score (higher = more potent) is -1.34.
In turn, TTCTTGGATATATAGGTGTTGT gave a sensor-assay potency score (higher = more potent) of -1.22.
TTGGATATATAGGTGTTGTAAT gave a sensor-assay potency score (higher = more potent) of -0.998.
The same measure, in the same setting: the value for TAGTGAGTCCGAGGACCGCGTT was -1.55; that for TAATGGTTCTCCTCCAGCCTTT was -0.798.
Regarding TTCTCTGCATGCTTCTTGGATA, the sensor-assay potency score (higher = more potent) is -0.722.
As to AACAAGATTGCTTTCTGGCCAT, the sensor-assay potency score (higher = more potent) is -0.264.
For the sequence TTAAACTTCTCGGTCAGGGCTG, the sensor-assay potency score (higher = more potent) is -0.0976.
With ATTTGGTGTCTGTGAGCCGTAT, the sensor-assay potency score (higher = more potent) is -0.909.
Still for that read-out and setting: the value for AGGCAGATTAAACTTCTCGGTC was -1.58; that for TTGGGCTTCTTGTAATTCCCTG was -0.211.
For the sequence TCATTTGGTGTCTGTGAGCCGT, the sensor-assay potency score (higher = more potent) was -0.0568.
As for TTTCTGGCCATAGTGAGTCCGA, the sensor-assay potency score (higher = more potent) is -0.918.
The same measure, in the same setting: the value for TTGCAGCTCCCATTCTTCTTGA was -1.07.
TTTGGTGTCTGTGAGCCGTATA returned a sensor-assay potency score (higher = more potent) of -0.694.
On to TATATAGGTGTTGTAATGGTTC, for which the sensor-assay potency score (higher = more potent) is -0.522.
The sequence TAAACTTCTCGGTCAGGGCTGT came in with a sensor-assay potency score (higher = more potent) of 0.184.
The sequence TTTCCAGGAACAAACATTCCTC showed a sensor-assay potency score (higher = more potent) of -0.373.
As for TTCCAGGAACAAACATTCCTCA, the sensor-assay potency score (higher = more potent) is -0.434.
In turn, TTCTTCTCTGCATGCTTCTTGG returned a sensor-assay potency score (higher = more potent) of -0.847.
Same read-out and setting: with TCTGGCCATAGTGAGTCCGAGG the figure was -1.16.

A further test deals with FGF23. Described as above. The conditions noted are these: shRNA.
TGGAACCTGCAGTTCTCCGGGT gave a sensor-assay potency score (higher = more potent) of -0.566.
TCCATGCAGAGGTATCTTCTGC yielded a sensor-assay potency score (higher = more potent) of -1.48.
In turn, AATGTTGCCTCTGAAATCCATG yielded a sensor-assay potency score (higher = more potent) of -1.53.
Still for that read-out and setting: the value for TATCTTCTGCTCATCACACCTG was 0.064.
As to TTCTGCTCATCACACCTGTAAT, the sensor-assay potency score (higher = more potent) is -1.67.
TGGATCTGCAGGTGGTAGCTGT had a sensor-assay potency score (higher = more potent) of -0.923.
TTGGAACCTGCAGTTCTCCGGG came in with a sensor-assay potency score (higher = more potent) of 0.14.
Still for that read-out and setting: the value for ATCCTCTGATCTGATCATCAGG was -1.39; that for TCTGATCTGATCATCAGGGCAC was 0.338; that for TTCTTGTGGATCTGCAGGTGGT was -1.08.
On the same count and under the same terms, with TTGCCTCTGAAATCCATGCAGA the figure was -1.09.

For the origin of these results see the OligoGym collection.
Further: reference of the scale not given here.
